Assay outcomes (PubChem)
Compounds with a hit are over-represented: about 5.8% of the library has one in this group of screens.
PINK1 modulator: changes PINK1 expression. PINK1 immunofluorescence, high-content cytometry, 24 h. Potency, µM (top dose mostly 76.6 µM), hits mostly activators. 410,000 compounds, 0.2% hits; active = well fitted activation curve with a large enough effect; inconclusive = small, poorly fitted or top-dose-only effect; cell line not stated here; also: nearly all actives have a fitted effect of over 65% in size
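Measures PINK1 amount and localization on or inside mitochondria by immunofluorescence. Stable cells get compounds at 5 concentrations for 24 hours before fixation and staining; CCCP controls included.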
12-LOX inh: inhibitors of human 12S-lipoxygenase ALOX12 | Potency, µM (top dose mostly 108 µM), most hits filed as inhibitors | P18054 | purified 12hLO, xylenol orange hydroperoxide absorbance | 580,000 compounds, 1.1% hits
Target sequence (P18054 whole entry, looked up): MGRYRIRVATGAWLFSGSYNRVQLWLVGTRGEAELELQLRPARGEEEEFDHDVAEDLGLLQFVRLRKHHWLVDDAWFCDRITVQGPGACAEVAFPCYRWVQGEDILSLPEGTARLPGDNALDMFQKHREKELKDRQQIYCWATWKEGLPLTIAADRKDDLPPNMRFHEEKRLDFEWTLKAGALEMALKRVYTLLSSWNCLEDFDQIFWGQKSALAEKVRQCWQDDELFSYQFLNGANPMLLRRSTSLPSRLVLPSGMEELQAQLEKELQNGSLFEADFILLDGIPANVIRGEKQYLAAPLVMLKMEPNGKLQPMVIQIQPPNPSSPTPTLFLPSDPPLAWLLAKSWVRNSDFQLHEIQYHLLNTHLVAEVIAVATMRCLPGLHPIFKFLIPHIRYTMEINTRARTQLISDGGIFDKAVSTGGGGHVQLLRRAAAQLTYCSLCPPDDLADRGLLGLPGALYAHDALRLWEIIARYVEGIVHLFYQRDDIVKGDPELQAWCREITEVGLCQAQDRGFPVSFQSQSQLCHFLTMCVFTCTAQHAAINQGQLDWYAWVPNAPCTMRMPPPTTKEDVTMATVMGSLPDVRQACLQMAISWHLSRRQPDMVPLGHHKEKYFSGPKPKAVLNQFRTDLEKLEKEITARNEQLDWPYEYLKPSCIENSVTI
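Hydroperoxide product was detected by ferrous iron/xylenol orange as the 573 to 405 nm absorbance ratio. Arachidonic acid at 40 uM (final) was turned over for 30 min at room temperature by 150 nM human 12hLO, pH 7.0 Hepes buffer, after 15 min compound preincubation.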
SW480 rerep: DNA re-replication induction in SW480 cells | SW480 DNA re-replication, Hoechst DNA content imaging, 48 h | Potency, µM (doses to about 46.1 µM), hits mostly activators | 340,000 compounds, 1.8% hits | AID 624297; also: nearly all actives have a fitted effect of over 55% in size
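DNA re-replication was detected as more nuclei of elevated Hoechst intensity after 48 hr exposure to compound (23 nL pinned per well of 250 cells).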
MCF10A rereplic: induces DNA re-replication in MCF 10a normal breast cells | MCF 10A DNA re-replication, Hoechst nuclear intensity, 48 h | Potency, µM (top dose mostly 46.1 µM), most hits filed as activators | 350,000 compounds, 2.9% hits | AID 624296; also: nearly all actives have a fitted effect of over 50% in size
KB-3-1 cytotox: kills parental KB-3-1 adenocarcinoma cells | 400,000 compounds, 1.4% hits | Potency, µM (series often up to 46.1 µM), usual class: cytotoxic | KB-3-1 viability, CellTiter-Glo ATP luminescence, 72 h; also: nearly all actives have a fitted effect of over 60% in size
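Using CellTiter-Glo luminescence, growth of non-resistant KB-3-1 adenocarcinoma cells is assessed 72 h after pin-tool compound addition at 37 °C. Normalized responses across the concentration series yield fitted curves.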
KB-V1 cytotox: kills drug-selected multidrug resistant KB-V1 cells | KB-V1 MDR cells viability, CellTiter-Glo, 72 h | Potency, µM (doses to about 46.1 µM), most hits filed as cytotoxic | 400,000 compounds, 3.4% hits | AID 1347076; also: nearly all actives have a fitted effect of over 60% in size
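Luminescent ATP read-out (CellTiter-Glo, 10 min) measures survival of drug-selected KB-V1 MDR cells after 72 h, 37 degrees C compound exposure. Medium: phenol-red-free DMEM, 10% FBS. Values from fitted concentration-response curves.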
Numbers stand for hits; – = inactive; ? = inconclusive; · = no result given; ! = not active in a repeat; [ ] = remark or other dose. Unless noted, calls follow the shape of the dose curve; as a rule, active = well fitted curve in the direction sought with a large enough effect; inconclusive = small, poorly fitted or top-dose-only effect, or another doubt; inactive = no such curve, though single readings can be large; an effect the other way counts as inactive or inconclusive.

SMILES | PINK1 modulator | 12-LOX inh | SW480 rerep | MCF10A rereplic | KB-3-1 cytotox | KB-V1 cytotox
Cc1ccc(C(=O)N/N=C\c2ccc(-c3ccc(Cl)c(Cl)c3)o2)cn1 | – | – | ? | ? | – | –
O=C(Nc1ccc2c(c1)OCCO2)c1ccccn1 | – | – | – | – | 18.4µM | ?
CCCCCCCc1ccc(-c2nnc(-c3ccc(Br)cc3)o2)cc1 | · | – | · | · | · | ·
C=CC(=O)Nc1cccc(N(C)c2ccnc(Nc3ccc(N4CCN(C)CC4)cc3)n2)c1 | – | · | ? | 14.6µM | ? | –
CC1(C)CC(=O)C(C=Nc2ccc(N)cc2)=C(O)C1 | – | – | ? | 0.65µM | – | –
COc1cc2nc(Nc3ccc(C)c(Cl)c3)nc(N)c2cc1OC | – | 20µM | 21µM | 21µM | – | ?
CC(CCc1ccccc1)NC(=O)c1ccc(NC(=O)c2ccccc2)cc1 (stereo unspecified) | – | – | ? | ? | – | –
Cc1oc(-c2ccccc2)nc1C(=O)Nc1ccccc1F | · | – | · | · | · | ·
NS(=O)(=O)c1ccc(NN=C2CCCC2)c([N+](=O)[O-])c1 | · | – | · | · | · | ·
O=C(c1ccco1)N1CCN(c2ncnc3scc(-c4ccc(F)cc4)c23)CC1 | – | – | – | ? | – | –
COC(=O)c1ccc(NCc2cc(O)ccc2O)cc1O | – | 5µM | ? | ? | – | –
CN(C)S(=O)(=O)c1ccc(Cl)c(NC(=O)CN2CCN(Cc3ccc4c(c3)OCO4)CC2)c1 | – | – | – | ? | ? | 14.6µM
O=C1C=C(O)CC(c2ccc(Cl)cc2)C1 (stereo unspecified) | – | – | –[9.22 µM] | – | – | –
Cc1cccc(N2CC(C(=O)N(C)Cc3cnn(C)c3)CC2=O)c1C (stereo unspecified) | · | – | · | · | · | ·
Cc1ccc(-n2c(SCC(=O)OC(C)C)nnc2-c2ccccn2)cc1 | – | – | – | – | – | 21µM
CC(=O)c1c(C)nn(CC(O)COc2ccc3c(c2)CCC3)c1C (stereo unspecified) | · | – | – | – | – | 10µM
Cc1ccc(S(=O)(=O)N(CC(=O)NCCSCc2ccco2)c2cc(C)ccc2C)cc1 | – | 40µM | –[9.22 µM] | – | ? | ?
N#CC1=C(SCC(=O)NC23CC4CC(CC(C4)C2)C3)NC(=O)C(C#N)C12CCCCC2 (stereo unspecified) | ? | ? | – | 16µM | ? | 12µM
COc1ccc(CN([C@H](CO)CC(C)C)S(=O)(=O)N(Cc2ccccc2)[C@H](CO)CC(C)C)cc1 | – | – | – | – | ? | 16.4µM!
O=C(NC(=S)Nc1ccc(Cl)cn1)C(c1ccccc1)c1ccccc1 | – | – | ? | 14.6µM | 18.4µM | ?
O=C(CCCN1C(=O)/C(=C/c2cccc(Br)c2)SC1=S)Nc1cccnc1 | – | – | 18.4µM | 18.4µM | ? | –
Cc1oc2c(cc(NS(=O)(=O)c3cccs3)c3ccccc32)c1C(=O)OC(C)C | – | – | – | 13µM | – | –
CCC(c1nnnn1C(C)(C)C)N(Cc1ccco1)Cc1cc2cccc(C)c2[nH]c1=O (stereo unspecified) | – | – | – | – | – | 23.1µM
Cn1cccc1C(C(=O)NC1CCCCC1)N(C(=O)Cc1cccs1)C1CC1 (stereo unspecified) | – | – | – | – | – | 6.5µM
C/C=N/NC(=O)CCCCC(=O)N/N=C/C | · | – | · | · | · | ·
SMILES | PINK1 modulator | 12-LOX inh | SW480 rerep | MCF10A rereplic | KB-3-1 cytotox | KB-V1 cytotox
Cc1cc(C)c(C)c(OCCCCn2cnc3ccccc3c2=O)c1 | – | – | – | ? | – | 23µM
Cc1nc2c(-c3ccccc3)c(C)nn2c(C)c1CC(=O)O | – | – | – | 15µM | – | –
Cc1oc(-c2nc(C#N)c(N3CCN(C)CC3)o2)cc1S(=O)(=O)N(C)c1ccccc1 | · | – | · | · | · | ·
O=C(Cn1nc(Cc2ccncc2)c2ccccc2c1=O)Nc1ccc(Oc2ccccc2)cc1 | · | – | · | · | · | ·
O=C(Nc1ccc(F)cc1)c1ccc(-n2cncn2)c([N+](=O)[O-])c1 | – | – | – | – | ? | 12µM
CC(=O)c1cccc(NC(=O)c2ccccc2N(Cc2ccccc2)S(C)(=O)=O)c1 | – | – | – | 2.31µM | – | –
COc1ccc(C(=O)Nc2ccccc2[N+](=O)[O-])cc1S(=O)(=O)N1CCOCC1 | – | – | 18.4µM | ? | · | ·
CCN(Cc1ccc2c(c1)OCCO2)S(=O)(=O)c1cnn(C)c1 | · | – | · | · | · | ·
COc1ccccc1-c1nc(NC2CC2)c2ccccc2n1 | – | ? | · | · | · | ·
COc1ccc2cc3cc(C(=O)Nc4cc(OC)c(OC)c(OC)c4)oc3nc2c1 | – | – | – | – | – | –
Cc1oc(-c2cccc(Cl)c2)nc1CN1CCC(C(=O)NC2CC2)CC1 | – | – | – | – | – | –
O=C(CCN1C(=O)/C(=C/c2ccc(F)cc2)SC1=S)NC1C=CS(=O)(=O)C1 (stereo unspecified) | – | – | – | ? | – | ?
CC(=O)c1cn(CC(=O)NC2CCCCC2)c2ccccc12 | · | – | · | · | · | ·
O=C(c1ccco1)N1CCC2(CC1)CC(N1CCN(c3ccccn3)CC1)CCO2 (stereo unspecified) | · | – | · | · | · | ·
